Results taken from PubChem BioAssay (EPA / NIEHS).
Values joined by “and” are separate entries in the source; they are usually repeats but may differ in a detail not shown here. Equal values may be shown once. Some structures have more than one record in an assay (separate samples or runs), and their calls can disagree. Active and inactive are the calls of the source. Rule for the calls: active = hit-call score of the fitted dose curve at least 0.9, where 1 is the maximum; inactive = score below 0.9.

Biological target: X-box-binding protein 1 (Homo sapiens) (UniProt P17861)
Test: ATG_Xbp1_CIS: Attagene CIS-FACTORIAL HepG2 Assay for human X-box Binding Protein 1 (XBP1) (AID 2282972)
Details: HepG2 XBP1 cis-element reporter, Attagene multiplex; actives raise or lower the signal
Description: ATG_CIS is a cell-based, multiplexed-readout assay that uses HepG2, a human liver cell line, with measurements taken at 24 hours after chemical dosing in a 24-well plate.ATG_Xbp1_CIS is one of 52 assay component(s) measured or calculated from the ATG_CIS assay. It is designed to make measurements of mRNA induction, a form of inducible reporter, as detected with fluorescence intensity signals by Reverse transcription polymerase chain reaction (RT-PCR) and Capillary electrophoresis technology.Data from the assay component ATG_Xbp1_CIS was analyzed into 1 assay endpoint. This assay endpoint, ATG_Xbp1_CIS, was analyzed with bidirectional fitting relative to DMSO as the negative control and baseline of activity. Using a type of inducible reporter, measures of mRNA for gain or loss-of-signal activity can be used to understand the reporter gene at the transcription factor-level as they relate to the gene XBP1. Furthermore, this assay endpoint can be referred to as a primary readout, because this assay has produced multiple assay endpoints where this one serves a reporter gene function. To generalize the intended target to other relatable targets, this assay endpoint is annotated to the dna binding intended target family, where the subfamily is basic leucine zipper.
Human liver HepG2 cells are transiently transfected with multiple reporter transcription units (MRTUs) in 6-well plates using FuGene 6 reagent (Roche; 3 ml FuGene/1 mg DNA). The MRTU constructs are regulated by a cis-regulating element (promoter). […] A major difference between the CIS and TRANS system is that in CIS activities of endogenous TFs are measured, whereas the TRANS assay evaluates changes in activities of exogenous, chimeric NR-Gal4 proteins. […] At the end of 24 hour incubation, total RNA was isolated using TriZol reagent (Invitrogen). The isolated RNA is then reverse-transcribed using oligo(dT) primer and Mo-MLV reverse transcriptase (Invitrogen) with DNAse I (Ambion) treatment for 30 min. The one-tenth of the produced cDNA was amplified by PCR using Taq DNA polymerase (Invitrogen) and two reporter sequence-specific primers. The PCR products were fluorescently labeled by primer extension with 6-arboxyfluorescein (6-FAM) 5'-labeled reporter sequence-specific primer (2 min at 95 C, 20 s at 68 C and 10 min at 72 C) and these products were digested with 5U of HpaI (New England Biolabs) for 2h at 37 C. The fragments were purified using Qiaquick PCR columns (Qiagen), analyzed on an ABI 3130xL genetic analyzer (Applied Biosystems) with peak positions identified by using a set of X-rhodamine (ROX)-labeled MapMarker1000 molecular weight standards (BioVentures). The raw capillary electrophoresis data was processed using Attagraph software (Attagene).

Chain of X-box-binding protein 1 (Homo sapiens) (P17861 whole entry, looked up): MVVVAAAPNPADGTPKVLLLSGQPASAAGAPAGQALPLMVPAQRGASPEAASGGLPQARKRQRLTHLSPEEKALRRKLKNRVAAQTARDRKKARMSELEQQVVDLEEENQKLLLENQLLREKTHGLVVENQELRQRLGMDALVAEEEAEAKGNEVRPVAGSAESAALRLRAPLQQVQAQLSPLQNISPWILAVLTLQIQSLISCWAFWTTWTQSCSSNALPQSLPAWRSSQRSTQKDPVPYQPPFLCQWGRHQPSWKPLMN

AC50, active:
Cc1occc1C(=O)Nc1ccc(C(=O)N2CCC(F)(F)/C(=C\C(=O)N3CCC(N4CCCCC4)CC3)c3ccccc32)cc1 51.2 µM
O=C(Nc1ccc(Cl)cc1)Nc1ccc(Cl)c(Cl)c1 5.26 µM
CC(=O)N1CCN(c2ccc(OC[C@H]3CO[C@](Cn4ccnc4)(c4ccc(Cl)cc4Cl)O3)cc2)CC1 18.3 µM
NC(=O)c1nc(-c2cccc(-c3cc(F)ccc3OCC(F)(F)C(F)(F)F)c2)n[nH]1 44.6 µM
CC/C(=C(/CC)c1ccc(O)cc1)c1ccc(O)cc1 14.4 µM [middle of 4 runs]
Clc1ccccc1C(c1ccccc1)(c1ccccc1)n1ccnc1 11.1 µM
O=c1[nH]sc2ccccc12 52.9 µM
CC(O)CC(C)(C)O (stereo not given) 0.0122 µM
CCCCCCCCCCCC[N+](C)(C)C 33.4 µM
CCCCOC(=O)c1ccc(O)cc1 107 µM
CC(C)(c1cc(Br)c(O)c(Br)c1)c1cc(Br)c(O)c(Br)c1 45.9 µM and 42.9 µM
CCN(Cc1cccnc1)C(=O)c1cccc(Cl)c1[C@]1(C)C(=O)N(Cc2ccc(OC)cc2OC)c2ccc(Cl)cc21 4.01 µM

outcome, inactive:
Cc1oc2c(NC(=O)c3c(Cl)cccc3Cl)cccc2c1C(C)(C)O
CCCCCCCCOC(=O)c1cc(O)c(O)c(O)c1
O=C1CCC(C2CCCCC2)CC1
CC/C(=C(/CC)c1ccc(O)cc1)c1ccc(O)cc1
Cc1cc(F)ccc1-c1cc(N2CC[C@@H](O)[C@H]2CO)ncc1N(C)C(=O)C(C)(C)c1cc(C(F)(F)F)cc(C(F)(F)F)c1
Clc1cc(Cl)c2c(c1)N=C1CCCCCN1C2
C[C@]12CC[C@@H]3c4ccc(O)cc4CC[C@H]3[C@@H]1CC[C@H]2O
CCCCCCCCCCCCO
CCCCOC(=O)CC(CC(=O)OCCCC)(OC(C)=O)C(=O)OCCCC
OC12N=C(c3ccccc3)SC1Cc1cc(Cl)ccc12 (stereo not given)
CCCCCCCC[Si](OCC)(OCC)OCC
Cc1ncc(CO)c(CO)c1O
O=C(O)Cc1cc(I)c(Oc2ccc(O)c(I)c2)c(I)c1
CC(O)CC(C)(C)O (stereo not given)
CCCCCCCCOc1ccc(C(=O)c2ccccc2)c(O)c1
CCCCCCCCCCCC[N+](C)(C)C
CC[C@@H]1C[C@H](N(Cc2cc(C(F)(F)F)cc(C(F)(F)F)c2)C(C)=O)c2cc(C(F)(F)F)ccc2N1C(=O)OC(C)C
Oc1ccc2ccccc2c1
CCCCOC(=O)c1ccc(O)cc1
c1ccc(C[n+]2cccc3ccccc32)cc1
CCN(Cc1cccc(S(=O)(=O)O)c1)c1ccc(C(=C2C=CC(=[N+](CC)Cc3cccc(S(=O)(=O)O)c3)C=C2)c2ccccc2S(=O)(=O)[O-])cc1
O=C(O)Cn1c(=O)n(Cc2ccc(Br)cc2F)c(=O)c2ccc(Cl)cc21
O=c1ccc2ccccc2o1
CC1=CC(=O)/C(=C(/C)O)C(=O)O1
CO[C@H]1/C=C/O[C@@]2(C)Oc3c(C)c(O)c4c(O)c(c(/C=N/N5CCN(C)CC5)c(O)c4c3C2=O)NC(=O)/C(C)=C\C=C\[C@H](C)[C@H](O)[C@@H](C)[C@@H](O)[C@@H](C)[C@H](OC(C)=O)[C@@H]1C
CN(C[C@@H](CC[N+]12CCC(C3CCCCC3)(CC1)CC2)c1ccc(Cl)c(Cl)c1)C(=O)c1cc(C(F)(F)F)cc(C(F)(F)F)c1
CCCCCc1ccc(N)cc1
Cc1ccc2oc(CN(Cc3ccccc3)C(=O)Nc3c(F)cc(F)cc3F)c(-c3ccc(Cl)cc3)c2c1
